The source made the active and inactive calls. The calls were made as follows: active = hit-call score of the fitted dose curve at least 0.9, where 1 is the maximum; inactive = score below 0.9.
Tests used:
[1] = ATG_CRE_CIS: Attagene CIS-FACTORIAL HepG2 Assay for human cAMP Responsive Element (CRE) binding protein 3 (AID 2282926); settings: HepG2 CRE cis-reporter, Attagene multiplexed mRNA; actives raise or lower the signal
How it was run: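 We dosed HepG2 cells bearing multiple cis-promoter reporter units for 24 h and measured reporter mRNA by RT-PCR with capillary electrophoresis detection. Bidirectional concentration-response fitting used DMSO as negative control.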

[2] = target: CCAAT/enhancer-binding protein beta (Homo sapiens) (UniProt P17676); experiment: ATG_C_EBP_CIS: Attagene CIS-FACTORIAL HepG2 Assay for human CCAAT/Enhancer Binding Protein (C/EBP) beta (AID 2282927); settings: HepG2 Attagene cis-factorial transcription factor reporter; actives raise or lower the signal
Chain of CCAAT/enhancer-binding protein beta (Homo sapiens) (P17676 whole entry, looked up): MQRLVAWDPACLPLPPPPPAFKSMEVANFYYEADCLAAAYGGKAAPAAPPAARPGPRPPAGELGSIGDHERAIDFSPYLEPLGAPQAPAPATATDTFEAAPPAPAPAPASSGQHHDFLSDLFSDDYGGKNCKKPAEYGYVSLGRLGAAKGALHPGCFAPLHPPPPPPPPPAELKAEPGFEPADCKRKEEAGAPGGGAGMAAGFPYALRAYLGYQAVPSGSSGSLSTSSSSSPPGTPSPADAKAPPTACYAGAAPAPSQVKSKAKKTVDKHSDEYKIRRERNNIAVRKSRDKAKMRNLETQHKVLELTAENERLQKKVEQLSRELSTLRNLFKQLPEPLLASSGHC
How it was run: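 HepG2 transiently transfected with multiplexed reporter units under cis-regulatory promoters reporting endogenous C/EBPb activity. After 24 h exposure, reporter mRNA assayed by RT-PCR, fluorescent labelling, HpaI digestion and capillary electrophoresis; bidirectional fitting versus DMSO.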

[3] = ATG_CMV_CIS: Attagene CIS-FACTORIAL HepG2 Assay for human CMV (Internal Marker) (AID 2282928); settings: HepG2 CMV promoter reporter, transcription factor profiling; actives raise or lower the signal;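 also: endpoint acts as a background internal control marker rather than a target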
How it was run: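 Endogenous transcription factor activity read in HepG2 via transfected cis-promoter reporter units. After 24 h dosing, reporter mRNA measured by RT-PCR/capillary electrophoresis; gain or loss of signal fit relative to DMSO.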

[4] = ATG_DR4_LXR_CIS: Attagene CIS-FACTORIAL HepG2 Assay for human Liver X Receptor (LXR), DR4 submotif (AID 2282929); settings: HepG2 Attagene DR4 cis-reporter, mRNA transcription; actives raise or lower the signal
How it was run: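 Measures endogenous transcription factor activity via a DR4-driven reporter transcript in human HepG2 cells. Compounds incubated 24 h; mRNA quantified by RT-PCR and capillary electrophoresis, analysed as gain or loss of signal versus DMSO.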

[5] = target: Aryl hydrocarbon receptor (Homo sapiens) (UniProt P35869); experiment: ATG_Ahr_CIS: Attagene CIS-FACTORIAL HepG2 Assay for human Aryl Hydrocarbon Receptor (Ahr) (AID 2282930); settings: HepG2 AhR cis-factorial reporter transcription; actives raise or lower the signal
Chain of Aryl hydrocarbon receptor (Homo sapiens) (P35869 whole entry, looked up): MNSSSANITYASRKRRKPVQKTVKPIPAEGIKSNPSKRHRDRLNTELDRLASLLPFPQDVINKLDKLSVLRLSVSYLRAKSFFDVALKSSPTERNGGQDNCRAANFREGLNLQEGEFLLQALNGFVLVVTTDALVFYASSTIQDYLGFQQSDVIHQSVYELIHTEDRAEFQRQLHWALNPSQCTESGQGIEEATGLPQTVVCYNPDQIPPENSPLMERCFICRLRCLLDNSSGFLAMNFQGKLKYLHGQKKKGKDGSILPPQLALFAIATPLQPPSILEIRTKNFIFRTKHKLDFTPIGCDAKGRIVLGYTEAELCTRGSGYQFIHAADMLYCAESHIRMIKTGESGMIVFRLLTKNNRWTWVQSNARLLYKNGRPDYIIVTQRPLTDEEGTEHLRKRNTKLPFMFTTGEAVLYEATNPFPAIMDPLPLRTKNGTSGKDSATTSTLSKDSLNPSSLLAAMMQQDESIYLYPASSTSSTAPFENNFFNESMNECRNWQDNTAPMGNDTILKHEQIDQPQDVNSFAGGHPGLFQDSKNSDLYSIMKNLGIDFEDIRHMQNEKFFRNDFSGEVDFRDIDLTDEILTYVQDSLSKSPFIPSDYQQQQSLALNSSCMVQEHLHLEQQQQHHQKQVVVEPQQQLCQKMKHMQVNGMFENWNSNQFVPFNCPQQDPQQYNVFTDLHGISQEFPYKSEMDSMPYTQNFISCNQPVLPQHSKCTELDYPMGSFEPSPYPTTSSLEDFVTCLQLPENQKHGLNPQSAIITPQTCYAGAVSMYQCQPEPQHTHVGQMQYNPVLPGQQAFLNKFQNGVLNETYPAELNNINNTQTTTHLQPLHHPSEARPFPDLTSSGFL
How it was run: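 HepG2 cells transiently transfected with cis-element-driven multiplexed reporter units; endogenous AhR activity read as reporter mRNA 24 h after dosing, via RT-PCR, 6-FAM labelling, HpaI digestion and capillary electrophoresis. Bidirectional fit relative to DMSO.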

[6] = ATG_AP_1_CIS: Attagene CIS-FACTORIAL HepG2 Assay for human Activator Protein 1 (AP-1) (AID 2282931); settings: HepG2 Attagene cis-factorial AP-1 reporter mRNA; actives raise or lower the signal
How it was run: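 Bidirectional concentration-response fitting against DMSO controls. Underlying signal: reporter mRNA from cis-promoter constructs in transiently transfected HepG2, measured after 24 h by RT-PCR and capillary electrophoresis.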

[7] = ATG_AP_2_CIS: Attagene CIS-FACTORIAL HepG2 Assay for human Activator Protein 2 (AP-2) (AID 2282932); settings: HepG2 AP-2 cis-reporter, Attagene transcription factor profiling; actives raise or lower the signal
How it was run: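 Multiplexed mRNA reporter assay in HepG2: cis-regulated units report endogenous factor activity after 24 h treatment. Fluorescence from capillary electrophoresis of RT-PCR products gives the signal, with DMSO as baseline.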

[8] = ATG_BRE_CIS: Attagene CIS-FACTORIAL HepG2 Assay for human Bone Morphogenetic Protein (BMP) Response Element (BRE) (AID 2282933); settings: HepG2 BMP response element reporter, Attagene transcription factor profiling; actives raise or lower the signal
How it was run: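 After a 24 h chemical treatment, transiently transfected HepG2 cells were lysed for RNA; reporter transcripts were quantified by fluorescent RT-PCR and capillary electrophoresis, normalised to DMSO.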

[9] = target: Retinoic acid receptor alpha (Homo sapiens) (UniProt P10276); experiment: ATG_DR5_RAR_CIS: Attagene CIS-FACTORIAL HepG2 Assay for human Retinoic Acid Receptor Alpha (RARE), DR5 submotif (AID 2282934); settings: HepG2 Attagene cis-factorial RARE DR5 reporter, mRNA; actives raise or lower the signal;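 as to AC50: reporter responds to endogenous RAR alpha beta and gamma in HepG2 not RARA alone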
Chain of Retinoic acid receptor alpha (Homo sapiens) (P10276 whole entry, looked up): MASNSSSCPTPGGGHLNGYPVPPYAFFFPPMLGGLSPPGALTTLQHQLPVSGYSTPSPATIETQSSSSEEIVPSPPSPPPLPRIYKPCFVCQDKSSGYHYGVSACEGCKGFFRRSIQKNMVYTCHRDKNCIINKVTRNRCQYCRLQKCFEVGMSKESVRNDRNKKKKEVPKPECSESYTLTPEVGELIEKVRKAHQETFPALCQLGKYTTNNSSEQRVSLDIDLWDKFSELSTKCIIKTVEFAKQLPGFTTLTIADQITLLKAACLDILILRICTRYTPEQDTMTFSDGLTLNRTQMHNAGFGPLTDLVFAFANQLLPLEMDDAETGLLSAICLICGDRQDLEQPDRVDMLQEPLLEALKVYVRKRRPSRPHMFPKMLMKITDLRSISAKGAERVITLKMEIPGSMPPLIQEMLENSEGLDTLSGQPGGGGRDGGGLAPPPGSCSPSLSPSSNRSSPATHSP
How it was run: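 HepG2 cells transiently transfected with multiplexed reporter units; DR5 cis-element drives reporter through endogenous transcription factors. After 24 h dosing, reporter mRNA quantified by RT-PCR, fluorescent labeling, HpaI digestion and capillary electrophoresis; bidirectional fitting versus DMSO.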

[10] = target: Transcription factor E2F1 (Homo sapiens) (UniProt Q01094); experiment: ATG_E2F_CIS: Attagene CIS-FACTORIAL HepG2 Assay for human E2F Transcription Factor 1 (AID 2282935); settings: HepG2 Attagene cis-reporter, E2F reporter RNA transcripts; actives raise or lower the signal
Chain of Transcription factor E2F1 (Homo sapiens) (Q01094 whole entry, looked up): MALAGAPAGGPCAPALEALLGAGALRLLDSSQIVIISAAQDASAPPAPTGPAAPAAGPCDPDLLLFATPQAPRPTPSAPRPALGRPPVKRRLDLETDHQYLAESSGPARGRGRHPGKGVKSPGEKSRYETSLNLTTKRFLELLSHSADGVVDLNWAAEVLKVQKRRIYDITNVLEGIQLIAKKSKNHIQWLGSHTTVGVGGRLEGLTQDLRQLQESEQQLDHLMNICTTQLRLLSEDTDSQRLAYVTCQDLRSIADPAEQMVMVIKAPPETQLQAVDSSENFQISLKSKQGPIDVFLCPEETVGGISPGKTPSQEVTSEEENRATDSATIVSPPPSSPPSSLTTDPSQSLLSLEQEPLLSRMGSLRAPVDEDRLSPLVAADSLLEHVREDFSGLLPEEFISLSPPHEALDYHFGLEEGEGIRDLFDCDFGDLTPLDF
How it was run: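 Measures reporter transcript levels via RT-PCR with capillary electrophoresis detection in HepG2 cells harboring cis-regulated reporter units; 24 h post-dose; bidirectional curve fitting with DMSO as baseline.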

Measured: AC50

O=P(O)(O)Oc1ccccc1
inactive: all assays above

Cc1ccc2c(c1)C(=O)c1ccccc1C2=O
active: [3] 21.5 µM | [5] 9.39 µM
inactive: all other assays above

COC(=O)c1sccc1S(N)(=O)=O
inactive: all assays above

CCCCCCCCC(=O)OCC
inactive: all assays above

NCCCN1CCN(CCCN)CC1
inactive: all assays above

COc1ccc([C@@H]2CC(=O)c3c(O)cc(O[C@@H]4O[C@H](CO[C@@H]5O[C@@H](C)[C@H](O)[C@@H](O)[C@H]5O)[C@@H](O)[C@H](O)[C@H]4O)cc3O2)cc1OC
inactive: all assays above

CCCCCC/C=C\CCCCCCCC(=O)O
active: [1] 34.7 µM | [4] 27.3 µM | [9] 34.2 µM
inactive: all other assays above

CC(C)(C)c1ccc(OC(=O)c2ccccc2O)cc1
active: [3] 34.7 µM
inactive: all other assays above

CC[C@H]1OC(=O)[C@H](C)[C@@H](O[C@H]2C[C@@](C)(OC)[C@@H](O)[C@H](C)O2)[C@H](C)[C@@H](O[C@@H]2O[C@H](C)C[C@H](N(C)C)[C@H]2O)[C@](C)(O)C[C@@H](C)C(=NOCOCCOC)[C@H](C)[C@@H](O)[C@]1(C)O
inactive: all assays above

NNC(=O)c1cccc(C(=O)NN)c1
inactive: all assays above

CCCCC(CC)COC(=O)c1ccccc1 (stereo not given)
inactive: all assays above

O=C1CCCCCN1SSN1CCCCCC1=O
active: [1] 147 µM
inactive: all other assays above

O=S1(=O)OC(c2ccc(O)cc2)(c2ccc(O)cc2)c2ccccc21
active: [5] 34.9 µM
inactive: all other assays above

C=C1[C@H]2CC[C@@H]3[C@H]2C(C)(C)CCC[C@]13C
active: [3] 100 µM
inactive: all other assays above

CC(=O)Nc1nnc(S(N)(=O)=O)s1
inactive: all assays above

C=CCOCC(O)CCl (stereo not given)
inactive: all assays above

CCCCCCCCCCCCCOP(=O)(O)O
inactive: all assays above

CC=C1CC2C=CC1C2 (stereo not given)
active: [4] 26.5 µM | [6] 67.1 µM
inactive: all other assays above

O=C1CCCC(=O)O1
inactive: all assays above

O=C(O)CC(C(=O)O)C(CC(=O)O)C(=O)O (stereo not given)
inactive: all assays above

CC(C)C1=CC2=CC[C@@H]3[C@](C)(CCC[C@@]3(C)C(=O)O)[C@H]2CC1
active: [3] 135 µM | [4] 3.7 µM | [5] 31.6 µM | [6] 149 µM
inactive: all other assays above

CCCCCC/C=C/C=O
inactive: all assays above

S=C(NC1CCCCC1)NC1CCCCC1
inactive: all assays above

CC(CC=O)c1ccccc1 (stereo not given)
active: [4] 71.7 µM | [5] 123 µM | [6] 131 µM
inactive: all other assays above

CCCCC/C=C\CCC=O
inactive: all assays above

CCCCCCCCCCC=CC#N
active: [3] 100 µM | [4] 100 µM | [6] 111 µM
inactive: all other assays above

CC(=O)OCc1ccco1
inactive: all assays above

Cc1cc(C)c(C)c(C)c1
inactive: all assays above

COCC(C)N (stereo not given)
inactive: all assays above

N=c1ccn2c(n1)O[C@H]1[C@H](O)[C@@H](CO)O[C@H]12
inactive: all assays above

O=S(=O)(O)c1ccc2cc(O)c(S(=O)(=O)O)cc2c1
active: [3] 166 µM | [4] 60.8 µM | [5] 138 µM
inactive: all other assays above

CCOC(=O)Cc1cccc2ccccc12
active: [9] 39.5 µM
inactive: all other assays above

CN(C)c1ccc(N=Nc2ccccc2C(=O)O)cc1
active: [3] 137 µM | [4] 29.7 µM | [6] 37.7 µM
inactive: all other assays above

NC(=O)N=NC(N)=O
active: [8] 35 µM
inactive: all other assays above

COC=O
inactive: all assays above

CCCCOCCOC(=O)COc1nc(Cl)c(Cl)cc1Cl
inactive: all assays above

O=C(c1ccccc1)c1ccc(O)c(O)c1O
active: [5] 84.4 µM
inactive: all other assays above

CCCNC(=O)NS(=O)(=O)c1ccc(Cl)cc1
inactive: all assays above

CCCOC(=O)CCCCC(=O)OCCC
inactive: all assays above

O=S(=O)(O)c1ccccc1C=Cc1ccc(-c2ccc(C=Cc3ccccc3S(=O)(=O)O)cc2)cc1
active: [8] 39.6 µM
inactive: all other assays above

COC(=O)c1ccc2cc(C(=O)OC)ccc2c1
inactive: all assays above

CCN(CCO)c1cccc(C)c1
active: [5] 55 µM
inactive: all other assays above

CCOC(=O)NNc1nncc2ccccc12
inactive: all assays above

From PubChem BioAssay (EPA / NIEHS)
